# Sampled rows, rich in hits. Any-hit rate of the full collection: about 3.7%.
# MLL AF4-AF9 inh: inhibitors of human MLL-AF4/AF9 interaction; AlphaScreen, biotin-AF4 peptide binding to FLAG-AF9; AID 651704; 0.47% of 350,000 active; inhibition, % at 10 µM;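 active = every replicate reaching a set inhibition limit, whatever the replicate mean, cut at about 25% in these data; inconclusive = mean inhibition reaches that limit but some replicates miss it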;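 note: 0% = plate neutral control median and 100% = total signal loss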
# Target sequence (P42568 whole entry, looked up): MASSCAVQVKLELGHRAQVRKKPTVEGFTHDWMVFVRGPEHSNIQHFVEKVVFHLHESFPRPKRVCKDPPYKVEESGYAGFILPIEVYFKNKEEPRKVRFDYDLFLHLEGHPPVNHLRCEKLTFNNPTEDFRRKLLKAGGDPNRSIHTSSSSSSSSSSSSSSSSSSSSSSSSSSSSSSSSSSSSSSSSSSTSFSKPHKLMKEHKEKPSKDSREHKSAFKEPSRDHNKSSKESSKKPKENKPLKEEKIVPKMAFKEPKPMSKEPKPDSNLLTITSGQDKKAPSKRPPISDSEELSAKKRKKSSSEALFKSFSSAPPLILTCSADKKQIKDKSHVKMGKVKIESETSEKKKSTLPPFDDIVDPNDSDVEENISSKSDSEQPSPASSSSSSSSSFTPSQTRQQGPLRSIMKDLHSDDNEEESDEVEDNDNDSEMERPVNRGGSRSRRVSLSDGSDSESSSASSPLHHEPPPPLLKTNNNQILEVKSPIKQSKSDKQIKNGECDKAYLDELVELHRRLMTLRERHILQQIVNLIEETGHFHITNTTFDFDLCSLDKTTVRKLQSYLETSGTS
# Wnt bcat act: Wnt/beta-catenin pathway activation; 1.2% of 300,000 active; AID 743398; activation, % at 9.35 µM; Wnt/beta-catenin reporter cell assay, activator, plate reader; in the data active = activation above about 30%, passing the limit was not always enough; inconclusive = no clear call, values can overlap the other calls;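 note: 0% = neutral control wells and 100% = positive control wells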
# rRNA inh HTS: selective bacterial rRNA inhibition in E. coli; E. coli WT GFP vs humanized-ribosome RFP mutants, fluorescence, 24 h; hits give low values; DMSO median 0, no signal -100; GFP signal change (wild-type ribosome), % (no concentration beside the values); 1.6% of 350,000 active; AID 720706;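 active = significant combined selectivity score with lowered wild-type GFP, culture density cut under 30%, mutant RFP and density less affected; inactive = any of these conditions unmet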
# MITF TRPM1 HTS: activators of MITF-driven TRPM1 promoter activity in SK-MEL-5 cells; SK-MEL-5 TRPM1-promoter luciferase, 24 h; % of positive control, neutral wells = 0; activation, % at 12.5 µM; AID 588334; 0.75% of 300,000 active;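 active = mean activation of at least 80% with every replicate also reaching 80%; inconclusive = mean reaches 80% but some replicate falls short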;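 note: 0% = neutral control wells and 100% = parthenolide positive control wells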
# esBAF inh: blocks esBAF chromatin remodeling in mouse ES cells. reporter increase, % at 12.5 µM. AID 602393. Bmi1-luciferase knock-in reporter, 24 h; 100% = twice the neutral-well signal. 2% of 350,000 active; in the data active = activation above about 40%; inconclusive = no clear call, values can overlap the other calls;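 note: 0% = median of the plate's neutral control wells and 100% = double that signal; a rise in the Bmi1 reporter signal indicates esBAF inhibition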
# Starred values were filed as active, the others as inactive; ? = inconclusive; nt = no result shown.
SMILES,MLL AF4-AF9 inh,Wnt bcat act,rRNA inh HTS,MITF TRPM1 HTS,esBAF inh
O=C(CN1C(=O)NC2(CCc3ccccc32)C1=O)c1ccc(Br)s1 (stereo not given),3,-6,-30*,-18,2
CCOC(=O)N/N=C\C=C\c1ccco1,-2,1,5,-1,nt
Cc1onc(C(=O)Nc2sc3c(c2C#N)CCCC3)c1[N+](=O)[O-],-4,35*,-10,1,nt
O=c1c2ccccc2sc2ccc(NCCCN3CCOCC3)cc12,14,27,-2,72,10
Cc1cccc(-n2nnnc2SCC(=O)NCC2(N3CCOCC3)CCCCC2)c1C,1,-2,-27,-17,1
O=C(NCCCN1CCCC1=O)c1cc(-c2ccc(F)cc2)nc2ccccc12,1,-4,-20*,22,4
CC(=O)c1cccc(OCc2cc(C(=O)N(C)CCC3CCOCC3)no2)c1,0,21,-1,63,52*
COC(=O)C[C@H]1CC[C@H]2[C@@H](COC[C@@H](O)CN2C(=O)Nc2cccc(F)c2)O1,0,nt,-11,nt,50*
COC(=O)CCCC(=O)NC1CCCN(C2Cc3ccccc3C2)C1 (stereo not given),-1,0,4,nt,6
N#Cc1c2n(c3c(=O)n(Cc4ccc(Cl)cc4)cnc13)CCCCC2,nt,-1,nt,-3,2
Cc1csc(=O)n1CC(=O)OCc1cccc2ccccc12,nt,25,nt,nt,58*
COc1ccc(NC(=O)Nc2ccc3c(c2)C(=O)N([C@@H](C)CO)C[C@H](C)[C@@H](CN(C)S(=O)(=O)c2c(C)noc2C)OCCCC[C@@H](C)O3)cc1,nt,nt,-2,nt,-1
OCCN(CC#CCn1c2ccccc2c2ccccc21)CCO,5,3,-29*,-3,nt
CCOc1ccc2nc(NC(=O)CS(=O)(=O)c3ccccc3)sc2c1,nt,nt,nt,29,34
COC(=O)c1sc(-c2ccc(C(C)(C)C)cc2)cc1NC(=O)COCC(=O)O,2,5,-20,nt,11
Cc1ncc([N+](=O)[O-])n1CC(=O)NCc1ccccc1,nt,nt,nt,-2,-3
C[C@@H]1CN([C@@H](C)CO)C(=O)c2cc(N(C)C)ccc2O[C@@H]1CN(C)Cc1ccc(Cl)c(Cl)c1,33*,nt,-9,nt,5
Cc1ccc(C(=O)COC(=O)c2cccc([N+](=O)[O-])c2)s1,5,11,-6,57,46*
C[C@@H](NC(=O)C[C@H]1CC[C@@H]2[C@H](COC[C@@H](O)CN2C(=O)Nc2ccccc2)O1)c1ccccc1,-2,nt,3,nt,-1
COc1ccc(-c2cc(COc3ccccc3)on2)cc1,-3,21,20,79,nt
c1ccc(-c2nc(-c3ccccn3)nc(-c3ccccn3)n2)nc1,-3,0,10,nt,-6
O=c1c2ccccc2nc2ccccn12,-1,5,19,39,nt
O=C(NNS(=O)(=O)c1cccc(Cl)c1)c1cc(-c2ccc(F)cc2)nc2ccccc12,-1,0,-19*,-4,-1
COc1ccc(C(=O)N2CCN(c3cccc(Cl)c3)CC2)cc1S(=O)(=O)NC1CC1,1,-2,-9,44,-13
C[C@H](CO)N1C[C@H](C)[C@H](CN(C)C(=O)Nc2ccc(F)cc2)OCCCC[C@H](C)Oc2ccc(N(C)C)cc2C1=O,8,nt,-3,nt,-3
SMILES,MLL AF4-AF9 inh,Wnt bcat act,rRNA inh HTS,MITF TRPM1 HTS,esBAF inh
O=C(Nc1cccc(O)c1)c1cc(-c2ccccc2Cl)on1,-5,2,-25*,nt,-8
O=C(OCc1ccccc1)N1CCOCCN(C(=O)OCc2ccccc2)CCOCC1,-1,-2,-25,-8,nt
O=C(NCCc1c[nH]c2ccccc12)c1ccc(F)cc1F,3,11,2,48,57*
Cc1ccccc1CSCC(=O)Nc1ccccc1F,0,8,-25*,nt,48*
COc1ccc(CN(C)C[C@@H]2OCCCC[C@H](C)Oc3ccc(NC(=O)Nc4ccc5c(c4)OCO5)cc3C(=O)N([C@@H](C)CO)C[C@@H]2C)cc1,22,nt,2,nt,-1
CCc1cc(C=NC2CCCCC2)c(O)s1,nt,nt,nt,nt,51*
Cc1nn(C)cc1/C=C/C(=O)c1cccs1,nt,90*,nt,nt,65*
Cc1c(CCOC(=O)c2ccccc2)sc[n+]1CC(=O)c1ccc(Br)cc1,nt,nt,-48*,-8,7
CNC[C@@H]1OCCCC[C@@H](C)Oc2ccc(NC(=O)NC3CCCCC3)cc2C(=O)N([C@H](C)CO)C[C@H]1C,2,nt,4,nt,2
COCCNC(=O)c1cc(Br)ccc1Cl,nt,nt,nt,nt,-4
COc1ccc(NC(=O)c2onc(C)c2Cl)cc1,-1,23,11,47,46*
O=C1c2ccccc2CN1CCSC(=S)N1CCOCC1,-2,41*,-20,54,nt
Cc1noc(C)c1NC(=O)Nc1ccc2c(c1)CC(=O)N([C@@H](C)CO)C[C@H](C)[C@H](CN(C)Cc1ccc(C(=O)O)cc1)O2,-4,nt,1,nt,1
C[C@H]1CN([C@@H](C)CO)C(=O)c2cc(-c3ccccc3F)cnc2O[C@H]1CN(C)Cc1ccc(F)cc1,-9,nt,2,nt,-8
Cc1c(C(=O)Nc2ccccc2)sc2nc[nH]c(=O)c12,nt,nt,nt,18,nt
COc1cc2oc3cc(C#Cc4ccc(N)cc4)ccc3c(=O)c2cc1OC,-30,-9,nt,-1,-2
C#CCn1c(=NC(=O)c2ccc(Cl)s2)sc2cccc(OC)c21,-4,-6,-1,65,50*
Cc1cc(C(=O)N/N=C/C=C/c2ccccc2)c(C)o1,8,nt,-25*,20,nt
[O-]/[N+](=C\c1ccccc1)c1ccc(Br)cc1,1,32*,17,63,75*
O=C(Nc1ccc(F)cc1)N[C@H]1C=C[C@@H](CC(=O)N2CCOCC2)O[C@@H]1CO,4,nt,8,nt,-5
O=C1c2ccccc2-c2onc3c(N4CCN(CCO)CC4)cc(N4CCN(C(=O)c5ccco5)CC4)c1c23,76*,-1,-11,-23,-19
S=C(NCc1ccccc1)Nc1ccc2ccccc2c1,-2,21,-37,60,80*
Cn1nccc1C(=O)OCC(=O)Nc1nc(-c2ccccc2)cs1,nt,nt,nt,42,nt
O=C(O)c1ccc2c(c1)C(=O)N(CCC1=CCCCC1)C2=O,nt,nt,nt,2,8
CCS(=O)(=O)N1CCN(c2ccccc2)CC1,12,2,11,13,3
Nc1c(C(=O)c2ccccc2)oc2ccc(Br)cc12,nt,11,nt,62,72*
O=C(Nc1ccc2c3c(cccc13)CC2)c1ccc(Br)o1,nt,nt,nt,74,79*
CCOC(=O)N1CCC(N(CCCOC)C(=O)Nc2ccc(CC)cc2)CC1,-7,-4,-1,0,4
CC=Cc1ccc2n(c1=O)C[C@@H]1[C@@H](CO)[C@H](C(=O)NCC3CC3)[C@H]2N1C(=O)C1CC1 (mixture of isomers),-1,nt,2,nt,1
COc1cc2c(cc1NC(=O)C(C)Sc1cccc[n+]1[O-])oc1ccccc12 (stereo not given),6,-5,-33*,-5,nt

# High-throughput results (PubChem BioAssay)
